Compounds without any hit were thinned out: in the full panel of roughly 83,000, 20% have a hit.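 Plates (96-well) were seeded with cells, treated with compound at one concentration, and incubated for 48 hours before percent growth was determined.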 Values without a mark were called inactive. Activity calls are given as the source filed them. The calls were made as follows: active = growth percent below 10; inactive = the rest.
What follows are molecules tested on COLO 205 colon (assay: NCI-60 one-dose screen, 48 h (100 = growth as untreated, 0 = no growth, -100 = all killed)). Details: 10 µM unless noted.

SMILES | growth
COc1ccc(C(=O)NC(=O)Nc2ccc3c(c2)NC(=O)/C3=C\c2[nH]c(C)c(CCC(=O)O)c2C)c(F)c1 | 37.5%
Cn1c(I)c(C#C[Si](C)(C)C)c(=O)[nH]c1=O | -59% (active)
COC(=O)c1oc2c(C(C)=O)c(OCCCN(C)C)ccc2c1C | 109%
CC(C)NCC(O)COc1ccc(CC(N)=O)cc1 (centres undefined) | 114%
O=C(NCCNc1nccc(-c2c(-c3cccc(O)c3)nc3sccn23)n1)Nc1cccc(C(F)(F)F)c1 | 53.2%
CNCCCOc1c(Br)cc(CCNC(=O)/C(Cc2ccc(OC)c(Br)c2)=N/O)cc1Br | -58.6% (active)
COc1cccc(-c2nc3sccn3c2-c2ccnc(NCCNC(=O)c3ccccc3)n2)c1 | 51.8%
O=C(N/N=C1\SCC(=O)N1c1ccccc1)c1cc(-c2cc3ccccc3o2)nn1-c1ccccc1 | 132%
Cc1ccc2c(c1)Nc1ccc(C)cc1C2(C)C | 84.3%
COc1cc(NC(C)CCCN2C(=O)c3ccccc3C2=O)c2nccc(C)c2c1OC (centres undefined) | 131%
NCC(=O)NS(=O)(=O)OC[C@H]1O[C@@H](n2cnc3c(N)ncnc32)[C@H](O)[C@@H]1O | 48.5%
CCN(CC)CC(=O)Nc1c(C)cccc1C | 115%
Nc1ncnc2c1c(-c1ccc(Oc3ccccc3)cc1)nn2C[C@@H]1SSC[C@H]1O | 52%
COc1cc(/C=C\c2cc(/C=C\c3ccc(O)c(OC)c3)n(C(=O)CNc3ccccc3OC)n2)ccc1O | 107%
O=C1OC(N(Cc2ccc(Cl)cc2)c2ccccc2)c2ccccc21 (centres undefined) | 104%
CN(C)CC/C=C1\c2ccccc2Sc2ccc(Cl)cc21 | -40.1% (active)
O=C(Nc1cccc(-n2ccc3c(NC(=O)c4ccccc4)nccc32)c1)Nc1cc(C(F)(F)F)cc(C(F)(F)F)c1 | -36.3% (active)
CCCCC(=O)Nc1nc2ccc(SCCC)cc2s1 | 51.6%
CCN(CC)c1ccc(C2CC(c3cc(OC)c(OC)c(OC)c3)=NN2)cc1 (centres undefined) | -25.7% (active)
c1ccc2nc(Cn3cc[n+](Cc4ccc5ccccc5n4)c3)ccc2c1 | 25.6%

SMILES | growth
Clc1ccc(OCc2nc(-c3ccccc3)n[nH]2)c(Cl)c1 | 90.5%
CC(C)CNCC(=O)Nc1ccc(Cc2ccc(NC(=O)CNCC(C)C)cc2)cc1 | 53.8%
O=C(O)c1ccc(-n2cc(/C=N/Nc3ccc(F)cc3)c(-c3cccc(C(F)(F)F)c3)n2)cc1 | 105%
CCCCCCCCCCCCCCCCCCNCc1ccc(Cl)cc1 | -83.9% (active)
COc1ccc(CCNC=O)cc1OC | 96.3%
O=C(COc1ccc(Cl)cc1Cl)N1N=C(c2ccc(Cl)cc2Cl)CC1(O)c1cc(F)c(Cl)cc1Cl (centres undefined) | 95.4%
Cc1nccc2c3ccc(OCc4cn(Cc5ccc(Br)cc5)nn4)cc3n(CCCc3ccccc3)c12 | 92.4%
COc1ccc(-c2c(C#N)cnc(N)c2-c2nc3cc(C)c(C)cc3[nH]2)cc1 | 68.7%
O=c1c2ccccc2[nH]n1Cc1ccc2c(c1)OCO2 | 116%
COc1cc(Nc2ncccc2C(=O)Nc2nc3ccc(F)cc3s2)cc(OC)c1OC | 118%
Cc1ccc(Cn2cc(COc3ccc4c5ccnc(C)c5n(CCCc5ccccc5)c4c3)nn2)cc1 | 92.2%
O=C(Nc1ccc(-n2ccc3c(NC(=O)c4ccccc4)ncnc32)cc1)Nc1ccc(Cl)c(C(F)(F)F)c1 | 17.4%
CCCCOc1c(N)cc(Cl)cc1C(=O)OCCN(CC)CC | 115%
CC(Cl)(CCl)CS(=O)(=O)c1ccc(Cl)cc1 (centres undefined) | 106%
CCc1c(C)c2cc3c(c(C)c2oc1=O)OCC(=O)N3 | 83%
Cc1ccc(NC(=O)CN2CCOCC2)cc1Cl | 102%
CC1(C)CC(=O)C2=C(C1)OC1=C(C(=O)CC(C)(C)C1)C2c1ccc(OCc2cn(-c3ccc(F)cc3F)nn2)cc1 | 101%
COc1cccc(-c2nc3sccn3c2-c2ccnc(NCCNC(=O)Nc3cccc(C(F)(F)F)c3)n2)c1 | 57.6%
CN(C)c1ccc(/C=N/N=C(N)N)cc1 | 54.7%

Reference: PubChem BioAssay (NCI)
